# Source: PubChem BioAssay AID540357 (National Center for Advancing Translational Sciences (NCATS), 2011)
# Calls of active or inactive are those of the source.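 The calls were made as follows: active = compounds whose fitted potency in the phosphatase confirmation test is under 20 µM; inconclusive = potency fitted but weaker than 20 µM; inactive = no potency could be fitted.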
# Biological target: Protein phosphatase EYA2 (Homo sapiens) (UniProt O00167)
# Test: Inhibitors of Eya2ED: Hit Confirmation in Malachite Green Secondary Assay
# Conditions: phosphopeptide, malachite green absorbance
# Excerpt: The Eya proteins (Eya1-4) were originally identified as essential co-activators of the Six1 transcription factor. […] Knockdown of Six1 decreases cancer cell proliferation and metastases in several different cancer models. […] A fluorescence-based HTS assay has been perfomed against the Molecular Libraries Small Molecule Repository (MLSMR) and has the AID 488837 in this database. In order to confirm the hits obtained from the primary screen several follow-up screens have been/will be carried out. This secondary screen uses a different substrate and a different detection method and will help eliminate false positives obtained from the primary screen. More specifically, this assay measures phosphatase activity by measuring inorganic phosphate, the product of the hydrolysis of the phosphate group on the protein substrate. The inorganic phosphate is detected with malachite green, which in strongly acid conditions, produces a complex which is green and is detected by absorbance. NIH Chemical Genomics Center [NCGC] NIH Molecular Libraries Probe Centers Network [MLPCN] MLPCN Grant: DA030559-01 Assay Submitter (PI): Rui Zhao, University of Colorado, Denver
# Phospatase assay (25ul) was carried out in transparent, 96-well, half-area microplates. […] After 20 minute incubation at room temperature, the absorbance was read at 620nm using a Spectramax PLUS 384 plate reader by Molecular Devices. […]
# Sequence of Protein phosphatase EYA2 (Homo sapiens) (O00167 whole entry, looked up): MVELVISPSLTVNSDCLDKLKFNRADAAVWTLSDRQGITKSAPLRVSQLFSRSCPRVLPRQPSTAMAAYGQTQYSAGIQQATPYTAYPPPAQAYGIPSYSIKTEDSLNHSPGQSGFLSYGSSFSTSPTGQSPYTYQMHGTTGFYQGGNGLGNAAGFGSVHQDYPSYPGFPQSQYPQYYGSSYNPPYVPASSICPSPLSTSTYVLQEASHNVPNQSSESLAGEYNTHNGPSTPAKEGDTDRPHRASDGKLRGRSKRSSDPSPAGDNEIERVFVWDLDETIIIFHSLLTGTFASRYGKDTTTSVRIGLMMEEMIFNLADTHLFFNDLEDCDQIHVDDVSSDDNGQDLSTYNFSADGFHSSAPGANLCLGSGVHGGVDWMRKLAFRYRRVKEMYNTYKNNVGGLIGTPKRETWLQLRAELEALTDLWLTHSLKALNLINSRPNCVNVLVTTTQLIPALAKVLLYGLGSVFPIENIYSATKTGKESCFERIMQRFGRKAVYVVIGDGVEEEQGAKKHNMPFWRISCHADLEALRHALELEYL
row,Structure (SMILES),Potency
1,CCNC(=S)NNC(=O)c1csc2ccccc12,16.8 µM (active)
